For 16 compounds, Potency results are on record in PubChem BioAssay (Tox21).

The target in experiment [1] is Nuclear receptor ROR-gamma (Homo sapiens) (UniProt P51449). Description: qHTS assay to identify small molecule antagonists of the retinoid-related orphan receptor gamma (ROR-gamma) signaling pathway (AID 1159521; also: nearly all actives have a fitted effect of over 50% in size; also: potency is read from the fitted curve at half-maximal effect). In a few lines: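 Test compounds were applied to Tet-on RORγ CHO cells 2 h ahead of doxycycline hyclate (1 uM final). Luciferase reporter activity was quantified by luminescence after 16 h at 37 C and 5% CO2.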
In general terms: qHTS replaces the single test concentration by a dilution series.

Experiment [2] in a line: qHTS assay to identify small molecule antagonists of the retinoid acid receptor (RAR) signaling pathway - cell viability counter screen (AID 1159551). Also: nearly all actives have a fitted effect of over 35% in size. Also: potency is read from the fitted curve at half-maximal effect. Put shortly:
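Cytotoxicity counter screen: ATP content quantified by CellTiter-Glo luminescence in C3RL4 cells treated 6 hr at 37 C with compound and retinol (1 uM final). Cells plated at 1,000/well and cultured overnight before dosing.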

Experiment [3] in a line: qHTS assay to identify small molecule antagonists of the retinoic acid receptor (RAR) signaling pathway (AID 1159552; also: nearly all actives have a fitted effect of over 50% in size; also: potency is read from the fitted curve at half-maximal effect). In a few lines: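 Test chemicals and DMSO controls were pin-transferred onto C3RL4 cells a day after seeding; retinol (1 uM final) followed at once. Luminescent reporter output was quantified after 6 hr of co-incubation and 30 min with detection reagent.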

The nature of experiment [4]: qHTS assay to identify small molecule antagonists of the estrogen related receptor (ERR) signaling pathway from Tox21 library - cell viability counter screen (AID 1224834). Also: nearly all actives have a fitted effect of over 30% in size. Also: potency is read from the fitted curve at half-maximal effect. In a few lines: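 CellTiter-Fluor fluorescence, read after 30 min at 37 C, measures viability of ERR cells. Cells plated at 2,000/well and incubated 6 h before pin-tool compound addition, then exposed 17.5 hours at 37 C.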

Experiment [5] addresses Luciferin 4-monooxygenase (Photinus pyralis) (UniProt P08659). The experiment in a line: qHTS assay to identify small molecule inhibitors of firefly luciferase (AID 1224835). Also: nearly all actives have a fitted effect of over 25% in size. Also: potency is read from the fitted curve at half-maximal effect. Put shortly:
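Quantitative HTS format; KM concentrations of both substrates. Purified P. pyralis FLuc activity quantified from luminescence images.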

Experiment [6] is described as follows: qHTS assay to identify small molecule agonists of the constitutive androstane receptor (CAR) signaling pathway - cell viability counter screen (AID 1224836). Also: nearly all actives have a fitted effect of over 45% in size. Also: potency is read from the fitted curve at half-maximal effect. Put shortly:
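23 h treatment, 37 C, 5% CO2. Cell line: HepG2 stably expressing hCAR with a CYP2B6-2.2kb construct. Co-treatment: PK11195, 0.75 uM final. Read-out: CellTiter-Fluor fluorescence intensity.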

Experiment [7] is described as follows: qHTS assay to identify small molecule antagonists of the constitutive androstane receptor (CAR) signaling pathway - cell viability counter screen (AID 1224837). Also: nearly all actives have a fitted effect of over 45% in size. Also: potency is read from the fitted curve at half-maximal effect. Put shortly:
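Cytotoxicity counter-screen: CellTiter-Fluor fluorescence after 23 h compound exposure (15-point qHTS) in double-stable HepG2-CYP2B6-hCAR cells, with 50 nM CITCO added.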

For experiment [8], the target named is Nuclear receptor subfamily 1 group I member 3 (Homo sapiens) (UniProt Q14994). The experiment in a line: qHTS assay to identify small molecule agonists of the constitutive androstane receptor (CAR) signaling pathway (AID 1224839). Also: nearly all actives have a fitted effect of over 15% in size. Also: potency is read from the fitted curve at half-maximal effect. In a few lines:
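Compounds tested at 15 concentrations on HepG2 cells stably harbouring hCAR and CYP2B6-2.2kb reporter constructs, co-treated with PK11195 (0.75 uM final), 24 h at 37 C; luminescent reporter signal quantified.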

Experiment [9] is described as follows: qHTS assay to identify small molecule agonists of the retinoic acid receptor (RAR) signaling pathway (AID 1159553). Also: potency is read from the fitted curve at half-maximal effect. Put shortly:
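Luminescence was measured 30 min after luciferase reagent addition at room temperature. Before that, C3RL4 reporter cells (1,000 per well, plated overnight) were treated with compound for 6 hr at 37 C and 5% CO2.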

The target of experiment [10] is Nuclear receptor subfamily 1 group I member 3 (Homo sapiens) (UniProt Q14994). The experiment in a line: qHTS assay to identify small molecule antagonists of the constitutive androstane receptor (CAR) signaling pathway (AID 1224838).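 Also: HepG2 cells stably expressing hCAR with CYP2B6 luciferase reporter stimulated by CITCO; nearly all actives have a fitted effect of over 40% in size.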 Also: potency is read from the fitted curve at half-maximal effect. Put shortly:
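Antagonism measured as luciferase signal (ONE-Glo, 30 min, room temperature) in CAR-stimulated cells: HepG2-CYP2B6-hCAR double-stable line exposed 24 hr at 37 C to compound in a 15-point series plus 50 nM CITCO.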

Experiment [11] is described as follows: qHTS assay to identify small molecule agonists of the RXR signaling pathway - cell viability counter screen (AID 1159529). Also: nearly all actives have a fitted effect of over 50% in size. Also: potency is read from the fitted curve at half-maximal effect. In a few lines:
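Compounds dissolved in DMSO were pinned onto HEK 293T cells carrying a beta-lactamase reporter under RXR-alpha control and incubated 16 hr. Cytotoxicity was then quantified by CellTiter-Glo luminescence.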

A short description of experiment [12]: qHTS assay to identify small molecule agonists of the AP-1 signaling pathway - cell viability counter screen (AID 1159525; calls by dose curve; also: nearly all actives have a fitted effect of over 55% in size). In a few lines:
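Each titration point was normalised to DMSO and tetra n-octyl ammonium bromide controls. The read was Cell Titer Glo luminescence after 30 min at RT, following 5 h compound exposure of ME-180 AP-1-bla cells at 37 °C.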

A short description of experiment [13]: qHTS assay to identify small molecule agonists of the AP-1 signaling pathway (AID 1159526; calls by dose curve).
Experiment [14] has as its target Retinoic acid receptor RXR-alpha (Homo sapiens) (UniProt P19793). Description: qHTS assay to identify small molecule agonists of the RXR signaling pathway (AID 1159527; calls by dose curve; also: nearly all actives have a fitted effect of over 35% in size; also: potency is read from the fitted curve at half-maximal effect). Put shortly:
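Using 9-cis retinoic acid as the reference agonist, chemicals were tested in HEK 293T cells […] for 16 hr; substrate loading lasted 2 hr at room temperature.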

SMILES strings stand for the structures. Inconclusive results are not listed. The source made the active and inactive calls. Unless noted, calls follow the shape of the dose curve; as a rule, active = well fitted curve in the direction sought with a large enough effect in the repeat runs; inconclusive = weak or mixed curves; inactive = no such curve, though single readings can be large; an effect the other way counts as inactive or inconclusive.

Sequence of Luciferin 4-monooxygenase (Photinus pyralis) (P08659 whole entry, looked up): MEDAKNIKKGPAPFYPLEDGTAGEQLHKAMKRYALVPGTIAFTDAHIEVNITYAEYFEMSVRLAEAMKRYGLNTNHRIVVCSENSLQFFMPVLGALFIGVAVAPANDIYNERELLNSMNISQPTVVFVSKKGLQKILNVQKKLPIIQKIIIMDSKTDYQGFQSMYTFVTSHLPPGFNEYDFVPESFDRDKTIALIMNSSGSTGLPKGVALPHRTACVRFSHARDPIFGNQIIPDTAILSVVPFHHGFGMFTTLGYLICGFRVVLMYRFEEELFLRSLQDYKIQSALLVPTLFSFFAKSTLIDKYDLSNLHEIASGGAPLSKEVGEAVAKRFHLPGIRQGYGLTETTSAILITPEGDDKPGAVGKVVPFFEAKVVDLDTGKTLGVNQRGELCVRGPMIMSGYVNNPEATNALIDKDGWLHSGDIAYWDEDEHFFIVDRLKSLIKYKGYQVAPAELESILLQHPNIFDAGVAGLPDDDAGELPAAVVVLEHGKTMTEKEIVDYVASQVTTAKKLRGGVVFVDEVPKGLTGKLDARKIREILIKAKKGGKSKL
Sequence of Nuclear receptor subfamily 1 group I member 3 (Homo sapiens) (Q14994 whole entry, looked up): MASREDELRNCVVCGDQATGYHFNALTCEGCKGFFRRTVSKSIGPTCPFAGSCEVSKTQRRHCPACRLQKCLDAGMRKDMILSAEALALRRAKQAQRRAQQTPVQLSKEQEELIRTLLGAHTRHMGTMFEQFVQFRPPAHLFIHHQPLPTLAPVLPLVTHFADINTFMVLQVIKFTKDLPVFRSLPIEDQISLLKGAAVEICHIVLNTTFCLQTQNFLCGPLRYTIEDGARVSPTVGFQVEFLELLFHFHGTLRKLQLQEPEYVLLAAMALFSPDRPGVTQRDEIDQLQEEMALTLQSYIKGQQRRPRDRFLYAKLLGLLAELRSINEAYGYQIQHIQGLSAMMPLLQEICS
Sequence of Retinoic acid receptor RXR-alpha (Homo sapiens) (P19793 whole entry, looked up): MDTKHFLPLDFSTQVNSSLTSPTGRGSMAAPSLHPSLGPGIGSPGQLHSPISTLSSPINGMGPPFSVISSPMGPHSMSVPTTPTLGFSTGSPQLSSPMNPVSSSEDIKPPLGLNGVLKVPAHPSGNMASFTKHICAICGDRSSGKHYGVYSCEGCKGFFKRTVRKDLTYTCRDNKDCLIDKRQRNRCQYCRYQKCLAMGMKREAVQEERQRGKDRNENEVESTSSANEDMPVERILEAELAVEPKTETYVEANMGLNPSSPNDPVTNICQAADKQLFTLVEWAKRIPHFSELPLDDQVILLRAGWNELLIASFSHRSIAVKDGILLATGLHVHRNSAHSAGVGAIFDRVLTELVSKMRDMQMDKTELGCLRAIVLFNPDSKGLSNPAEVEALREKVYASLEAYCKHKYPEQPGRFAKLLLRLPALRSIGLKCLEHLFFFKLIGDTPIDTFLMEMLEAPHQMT

Consider `O=[N+]([O-])c1ccc(O)c2ncccc12`, for which the Potency is 29.8 µM (active) in experiment [1], 11.9 µM (active) in [4] and 11.9 µM (active) in experiment [8]. The Potency entry in experiment [2], in experiment [3], in [5], in [6] and in [7] was “inactive” each time.
For `COc1cc(/C=C/C(=O)CC(=O)/C=C/c2ccc(O)c(OC)c2)ccc1O`, the Potency in experiment [1] is 61.5 µM (active); in [9], 9.75 µM (active); in experiment [4] it was 21.8 µM (active); in experiment [5] it was 28.4 µM (active); in experiment [7] it was 24.5 µM (active); in [10], 54.8 µM (active). Further, the Potency result in [3] and in experiment [8] was “inactive” each time.
`N#Cc1nc(Cl)c(Cl)c(Cl)c1Cl`: the Potency in [1] is 2.73 µM (active); in [11], 15.5 µM (active); in [4] it was 27.3 µM (active); in experiment [6], 43.3 µM (active); in experiment [7], 27.3 µM (active); in experiment [10], 24.3 µM (active). Besides, the Potency entry in experiment [5] and in experiment [8] was “inactive” in each case.
Turning to `CCC1(C)C(=O)N(Cl)C(=O)N1Cl` (stereo unspecified), the Potency entry in experiment [12], in experiment [13], in experiment [14], in experiment [11], in experiment [2] and in [3] was “inactive” throughout. In addition, the Potency entry in experiment [4], in [5], in experiment [6], in experiment [7] and in experiment [8] was “inactive” throughout.
Regarding `C=CC(=O)OCC(Br)CBr` (stereo unspecified), the Potency result in experiment [12], in experiment [13], in experiment [14], in experiment [11], in experiment [2] and in experiment [3] was “inactive” throughout. The Potency entry in experiment [4], in [5], in [6] and in experiment [7] was “inactive” throughout.
On to `CCCCCCCCCCCCN1CCCC1=O`, for which the Potency entry in experiment [1], in experiment [14], in [2], in experiment [3], in experiment [6] and in experiment [7] was “inactive” each time. In [10], the Potency result was “inactive”. Besides, the results for the Potency in [11], in [5] and in [8] were 54.9 µM (active), 44.8 µM (active) and 54.5 µM (active), respectively.
`Oc1ccc(Cl)cc1C1CCCC1`: the Potency result in [1], in [2], in experiment [9], in experiment [4], in experiment [5] and in experiment [6] was “inactive” in each case. Besides, the Potency result in experiment [7] and in experiment [10] was “inactive” throughout. Also, the Potency in [14] is 11 µM (active).
`COc1ccc(OC)c(N=Nc2c(O)ccc3ccccc23)c1`: the Potency entry in experiment [1] and in experiment [3] was “inactive” throughout. Also, the Potency is 17.2 µM (active) in experiment [2]; 24.3 µM (active) in experiment [4]; 6.33 µM (active) in experiment [5]; 30.6 µM (active) in experiment [6]; 24.3 µM (active) in [7]; 12.2 µM (active) in experiment [8].
Regarding `CCOC(=O)OC(=O)OCC`, the Potency result in [12], in experiment [13], in [14], in experiment [11], in [2] and in experiment [3] was “inactive” throughout. Further, the Potency entry in [4], in [5], in experiment [6], in experiment [7], in experiment [10] and in experiment [8] was “inactive” each time.
In the case of `Nc1cc([N+](=O)[O-])cc(Cl)c1O`, the Potency entry in experiment [12], in [13], in [14], in experiment [11], in experiment [2] and in [3] was “inactive” in each case. Further, the Potency result in experiment [5], in experiment [6] and in experiment [8] was “inactive” each time.
For the compound `CCCCCCCCCCCCCCCCCCNC(=O)OC1CCN(C(=O)OC[C@H](COC(=O)N(Cc2cccc[n+]2CC)C(=O)c2ccccc2OC)OC)CC1`, the Potency was 29.8 µM (active) in experiment [1], 23.9 µM (active) in [11], 26.6 µM (active) in [3] and 26.6 µM (active) in experiment [4]. Further, the Potency result in experiment [9], in experiment [5], in experiment [6], in experiment [10] and in experiment [8] was “inactive” throughout.
For the compound `C=CC(=O)O[C@H]1C[C@@H]2CC[C@@]1(C)C2(C)C`, the Potency entry in [12], in experiment [13], in experiment [14], in experiment [11], in experiment [2] and in experiment [3] was “inactive” in each case. Also, the Potency result in experiment [4], in experiment [5], in experiment [6], in experiment [7] and in experiment [8] was “inactive” throughout.
With `CCCC(C)C=O` (stereo unspecified), the Potency result in [12], in [13], in [14], in experiment [11], in experiment [2] and in experiment [4] was “inactive” in each case. Besides, the Potency entry in experiment [5], in [6], in experiment [7], in experiment [10] and in experiment [8] was “inactive” throughout.
On to `C=C(C)C1CCC(C)CC1O` (stereo unspecified), for which the Potency entry in [12], in experiment [13], in experiment [14], in experiment [2], in [4] and in experiment [5] was “inactive” each time. Moreover, the Potency entry in [6] and in experiment [7] was “inactive” in each case.
In the case of `CC(C)(C)c1ccc(OC2CCCCC2O)cc1` (stereo unspecified), the Potency entry in [1], in experiment [3], in experiment [6], in experiment [7] and in experiment [10] was “inactive” in each case. In addition, the Potency was 31.7 µM (active) in experiment [5] and 27.3 µM (active) in [8].
Take `O=C(c1ccccc1)c1ccc(Cl)cc1`: the Potency in [1] was 68.6 µM (active). Besides, the Potency result in experiment [2], in [3], in experiment [4], in [6], in experiment [7] and in experiment [10] was “inactive” in each case.
